The record followed here is PubChem BioAssay.

Each structure is given as a SMILES string. Calls of active or inactive are those of the source.

In assay [1] the test system is XIP peptide (Xip251-270) binding. The experiment in a line: small-molecule binders of XIP peptide, primary screen, biochemical, small-molecule microarray, fluorescence 635/667 nm, 0.1 µg/mL protein (AID 1182). As to conditions: fluorescent protein binding, 635 nm, higher = more signal, called active from +8 up or from −8 down.
The test system of the next assay is XIP peptide (Xip251-270). The assay is described as follows: small-molecule binders of XIP peptide, primary screen, biochemical, small-molecule microarray, fluorescence 635/667 nm, 0.5 µg/mL protein (AID 1183). The settings on record: small-molecule microarray binding, fluorescence 635 nm; higher = more signal.
The nature of assay [2]: Plasmodium falciparum growth inhibition, primary screen, strain 3D7, DAPI fluorescence, 100 nL (AID 1184).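 Also: parasites grown inside human red blood cells in medium with human serum.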 The settings on record: P. falciparum 3D7 growth, 3 d, higher = more signal.
Assay [3] deals with Homeobox protein Hox-A13 (Mus musculus) (UniProt Q62424). The experiment in a line: inhibitors of HoxA13-DNA binding, primary screen, biochemical, fluorescence polarization, labeled oligonucleotide (AID 1185). The settings on record: 15 min, higher = more signal, called active from +8 up or from −8 down.
Sequence of Homeobox protein Hox-A13 (Mus musculus) (Q62424 whole entry, looked up): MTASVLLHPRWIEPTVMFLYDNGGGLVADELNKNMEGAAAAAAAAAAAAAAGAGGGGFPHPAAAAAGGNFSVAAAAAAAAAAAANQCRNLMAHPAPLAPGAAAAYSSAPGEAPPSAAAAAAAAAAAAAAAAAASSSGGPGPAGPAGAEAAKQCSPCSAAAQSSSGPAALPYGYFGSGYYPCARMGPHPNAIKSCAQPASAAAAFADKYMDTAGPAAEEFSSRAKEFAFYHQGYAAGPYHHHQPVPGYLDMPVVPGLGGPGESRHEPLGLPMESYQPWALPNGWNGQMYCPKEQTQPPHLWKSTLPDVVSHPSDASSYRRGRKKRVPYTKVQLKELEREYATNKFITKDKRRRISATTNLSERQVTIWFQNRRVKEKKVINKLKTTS

Consider `COC(=O)CC=C[C@@H](C)[C@@H](C=NOC[C@H]1O[C@H](c2ccccc2)C=C[C@@H]1Oc1ccc(OC)cc1)OC`, for which the figures for the composite z-score (in assay [1]; in the assay with XIP peptide (Xip251-270)) were 0.0079 (inactive) and -0.294, respectively. Besides, the z-score in assay [2] was 0.201; in assay [3], -2.94 (inactive).
In the case of `COc1ccc(O[C@H]2C=C[C@@H](c3ccccc3)O[C@@H]2CON=C(C)CCN2CCc3nc(-c4ccccc4)c(-c4ccccc4)cc3C2)cc1`, the composite z-score was 0.276 (inactive) in assay [1] and 0.445 in the assay with XIP peptide (Xip251-270). Besides, the z-score was -0.553 in assay [2] and -1.81 (inactive) in assay [3].
As for `O=C1[C@H]2[C@H]3[C@H](O)[C@H](O)CC(=NOCc4ccccc4)[C@H]3CC[C@H]2C(=O)N1Cc1ccc2c(c1)OCO2`, the composite z-score in assay [1] was -0.4 (inactive); with XIP peptide (Xip251-270), -0.267. The z-score is -0.437 in assay [2] and -3.74 (inactive) in assay [3].
On to `COc1cccc([C@H]2Oc3ccc(OC)cc3C(=NO[C@@H]3O[C@H](COC(C)=O)[C@@H](OC(C)=O)[C@H](OC(C)=O)[C@H]3OC(C)=O)[C@@H]2O)c1`, for which the composite z-score in assay [1] is -0.481 (inactive); with XIP peptide (Xip251-270), -0.172. The z-score in assay [2] was 0.956; in assay [3], -5.19 (inactive).
As to `CC1O[C@H]2C3=C(C(=O)[C@@H]4O[C@@H]4[C@H]3O)[C@@H]1C1[C@@H](C)OC=C3[C@H](O)C4O[C@@H]4C(=NOCc4ccccc4)[C@]312` (some centres not stated), the composite z-score was -0.319 (inactive) in assay [1] and 0.563 in the assay on XIP peptide (Xip251-270). The z-score was -0.352 in assay [2] and -1.93 (inactive) in assay [3].
The like results for `COC(=O)[C@H](C)NC(=O)CCC1CC(OC(=O)NCCc2ccc(F)cc2)CC2(CCCC(COC(=O)NCCC(C)C)O2)O1` (some centres not stated) were, in that order, 0.162 (inactive), 0.74, -0.861 and -6.77 (inactive).
Take `CCOC(=O)[C@H](Cc1ccccc1)NC(=O)CCC1CC(OC(=O)NCCc2ccc(F)cc2)CC2(CCCC(COC(=O)NCCOC)O2)O1` (some centres not stated): the composite z-score in assay [1] was 1.99 (inactive); in the assay with XIP peptide (Xip251-270), 0.0681. Further, the z-score is -0.218 in assay [2] and -6.28 (inactive) in assay [3].
The like results for `CC(=O)Nc1ccc([C@@H]2N[C@H](C(=O)O)CC[C@H]2C)cc1` were, in that order, -0.0813 (inactive), 0.119, 0.962 and -0.107 (inactive).
As for `CC=CC1=C(CO)C(=O)[C@@H]2O[C@@H]2C1=O`, the composite z-score in assay [1] was 3.73 (inactive); in the assay with XIP peptide (Xip251-270) it was 0.736. Besides, the z-score in assay [2] is 0.908; in assay [3], -3.53 (inactive).
`CC(CCN1CCCCc2nc(C)c(C)cc21)=NOC[C@@H](C)[C@H](OCc1ccccc1)C(C)C`: the results for the composite z-score (in assay [1]; in the assay with XIP peptide (Xip251-270)) were -0.494 (inactive) and -0.3, respectively. Also, the values for the z-score in assay [2] and in assay [3] were 0.318 and -2.47 (inactive), respectively.
As to `COc1cccc([C@H]2Oc3ccc(OC)cc3C(=NOC[C@@H](O)COCc3ccco3)[C@@H]2O)c1`, the values for the composite z-score (in assay [1]; in the assay with XIP peptide (Xip251-270)) were 0.252 (inactive) and -1.5, respectively. In addition, the z-score in assay [2] was 0.563; in assay [3] it was -5.25 (inactive).
As for `O=C1[C@H]2[C@H]3[C@H](O)[C@H](O)CC(=NO[C@@H]4O[C@H](CO)[C@@H](O)[C@H](O)[C@H]4O)[C@H]3CC[C@H]2C(=O)N1c1cccc(Oc2ccccc2)c1`, the figures for the composite z-score (in assay [1]; with XIP peptide (Xip251-270)) were -0.373 (inactive) and 0.538, respectively. For the same molecule, the z-score is -0.418 in assay [2] and -1.68 (inactive) in assay [3].
As to `CCCCC#C[C@@H]1C=C[C@H](OC(C)=O)[C@@H](COC(C)=O)O1`, the composite z-score in assay [1] was 1.45 (inactive); with XIP peptide (Xip251-270), 0.641. Moreover, the z-score in assay [2] is 0.247; in assay [3], -4.35 (inactive).
For `COC(=O)NCC=Cc1nc(CCCO)co1`, the composite z-score was -0.755 (inactive) in assay [1] and 0.432 in the assay with XIP peptide (Xip251-270). Moreover, the z-score in assay [2] is 0.316; in assay [3], -2.8 (inactive).
As for `COC(=O)CC=C[C@@H](C)[C@@H]1C=C[C@H](O)[C@@H](CO)O1`, the composite z-score in assay [1] was 0.0118 (inactive); in the assay with XIP peptide (Xip251-270), -0.518. For the same molecule, the z-score is 0.247 in assay [2] and -0.235 (inactive) in assay [3].
In the case of `CSCC[C@@H]1NC(=O)CC=C[C@@H](C)COC(=O)[C@@H](C)COC1=O`, the composite z-score is -0.082 (inactive) in assay [1] and -0.318 with XIP peptide (Xip251-270). For the same molecule, the z-score in assay [2] is -0.866; in assay [3] it was 0.572 (inactive).
The like results for `COc1ccc(COC(=O)NN=C2C[C@@H](O)[C@@H](O)[C@@H]3[C@@H]4C(=O)N(c5ccc(F)cc5F)C(=O)[C@@H]4CC[C@H]23)cc1` were, in that order, 0.051 (inactive), 0.393, -1.93 and -6.79 (inactive).
Take `CCOC(=O)NN=C1C[C@@H](O)[C@@H](O)[C@@H]2[C@@H]3C(=O)N([C@@H](C)c4ccccc4)C(=O)[C@@H]3CC[C@@H]12`: the composite z-score in assay [1] is -0.235 (inactive); with XIP peptide (Xip251-270), 0.519. For the same molecule, the z-score was 0.156 in assay [2] and -1.84 (inactive) in assay [3].
In the case of `CCCCc1nc2c(c3c1C[C@H](C)OC3)CN(CCOc1ccccc1)CC2`, the composite z-score was 1.4 (inactive) in assay [1] and 0.566 in the assay with XIP peptide (Xip251-270). For the same molecule, the z-score in assay [2] was 0.964; in assay [3] it was -4.81 (inactive).
As to `COC(=O)[C@@H]1CC[C@H](C)[C@@H](c2ccc(C)cc2)N1C(=O)c1ccc(C=NOC[C@@H](C)[C@H](OCc2ccccc2)C(C)C)cc1`, the composite z-score in assay [1] is 0.0611 (inactive); with XIP peptide (Xip251-270), 0.489. The z-score in assay [2] was -1.87; in assay [3] it was -4.87 (inactive).
For `O=C1CCCC=C1C(CCc1ccccc1)OC(=O)c1ccc(Br)cc1` (configuration not stated), the figures for the composite z-score (in assay [1]; in the assay on XIP peptide (Xip251-270)) were 0.622 (inactive) and -0.198, respectively. Further, the z-score in assay [2] was -0.108; in assay [3], -1.88 (inactive).
As for `CCc1cc2c(nc1CC)CCN(CCC(C)=NO[C@H](C)c1cn([C@@H]3COC[C@H]3O)nn1)C2`, the results for the composite z-score (in assay [1]; with XIP peptide (Xip251-270)) were -0.171 (inactive) and -0.0063, respectively. Further, the figures for the z-score in assay [2] and in assay [3] were 0.653 and -1.7 (inactive), respectively.
As to `COC(=O)CC=C[C@@H](C)[C@@H](C=NOC[C@@H](O)[C@H]1O[C@@H]2OC(C)(C)O[C@@H]2[C@H]1O)NS(=O)(=O)c1ccc(C)cc1`, the composite z-score in assay [1] was 0.0133 (inactive); in the assay with XIP peptide (Xip251-270), -0.0003. In addition, the z-score is 1.4 in assay [2] and 0.413 (inactive) in assay [3].
